Shown are actives, neighbours in structure and some others; about 1.6% of the full set was active somewhere.
KCNQ2 pot: potentiators of rat KCNQ2 potassium channel. AID 2239. CHO-K1 KCNQ2, FluxOR thallium flux fluorescence; stronger effect = higher value. O88943. hit rate 0.54% among 310,000. B-score at 10 µM;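 active means fluorescence ratio B-score at least 3 SD of library B-scores, with initial fluorescence B-score within 3 of them, cut at about 5.3 in these data; same plate scores as AID 2156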;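 further: B-score of peak minus minimum over baseline fluorescence ratio after K+ and Tl+ stimulus; positive B-score means potentiation of KCNQ2 with more thallium influx and brighter signal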
KCNQ2 inh: inhibitors of rat KCNQ2 potassium channel. O88943. CHO-K1 KCNQ2, FluxOR thallium flux, 20 min; stronger effect = lower value. B-score at 10 µM. hit rate 1.1% among 310,000;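 active means fluorescence ratio B-score at most minus 3 library SDs, with starting brightness B-score within 2 library SDs, cut at about -5.5 in these data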
Kir21 confirm: confirmation of mouse Kir2.1 potassium channel inhibitors; AID 2032; hit rate 41% among 2,300; Kir2.1-expressing cells, FluxOR thallium flux fluorescence; stronger effect = lower value; Tl flux remaining, % of negative control (stronger effect = lower value), % at 10 µM; shares compounds with KCNQ2 pot;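 active means Primary-screen hit whose thallium flux fell at least 3 control SD below untreated wells in both duplicates, with normal baseline fluorescence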;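 further: 0% = blank wells without stimulus and 100% = stimulated no-compound controls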
HEK293 Tl flux: alters thallium flux in parental HEK293 cells, Kir2.1 counter-screen; shares compounds with KCNQ2 pot; FluxOR thallium flux fluorescence; 0% = unstimulated blank wells; FluxOR signal as % of negative control (100 = no effect), % at 10 µM; hit rate 19% among 2,300;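 active means dye signal at least 3 control SD above or below untreated wells in both duplicates, raw fluorescence within 3, either direction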;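 further: percent is based on the flux ratio of peak minus minimum fluorescence over baseline F0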
CHO-K1 ctr: counter-screen for KCNQ2 potentiators: effect in parental CHO-K1 cells; activity increase over 3SD of controls, % at 10 µM; shares compounds with KCNQ2 pot; FluxOR thallium flux fluorescence; zero = vehicle mean+3SD, 100% = vehicle-minus-blank window; AID 2282; hit rate 43% among 1,200;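 active means signal rise of at least 3 SD above the untreated control mean, in both duplicate wells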;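 further: counter screen of KCNQ2 potentiator hits so any rise reflects channel-independent effects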
KCNQ1 sel pot: human KCNQ1 counter-target activity of KCNQ2 potentiators | shares compounds with KCNQ2 pot | CHO KCNQ1 stable, FluxOR thallium flux fluorescence; beyond 3SD, as % of vehicle-control signal | activation over 3SD threshold, % at 10 µM | hit rate 28% among 1,200;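 active means fluorescence ratio rise of at least 3 SD of vehicle wells above their mean, in both replicate wells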;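 further: 0% = vehicle mean plus 3 SD and 100% = vehicle minus unstimulated blank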
Target sequence (P51787 whole entry, looked up): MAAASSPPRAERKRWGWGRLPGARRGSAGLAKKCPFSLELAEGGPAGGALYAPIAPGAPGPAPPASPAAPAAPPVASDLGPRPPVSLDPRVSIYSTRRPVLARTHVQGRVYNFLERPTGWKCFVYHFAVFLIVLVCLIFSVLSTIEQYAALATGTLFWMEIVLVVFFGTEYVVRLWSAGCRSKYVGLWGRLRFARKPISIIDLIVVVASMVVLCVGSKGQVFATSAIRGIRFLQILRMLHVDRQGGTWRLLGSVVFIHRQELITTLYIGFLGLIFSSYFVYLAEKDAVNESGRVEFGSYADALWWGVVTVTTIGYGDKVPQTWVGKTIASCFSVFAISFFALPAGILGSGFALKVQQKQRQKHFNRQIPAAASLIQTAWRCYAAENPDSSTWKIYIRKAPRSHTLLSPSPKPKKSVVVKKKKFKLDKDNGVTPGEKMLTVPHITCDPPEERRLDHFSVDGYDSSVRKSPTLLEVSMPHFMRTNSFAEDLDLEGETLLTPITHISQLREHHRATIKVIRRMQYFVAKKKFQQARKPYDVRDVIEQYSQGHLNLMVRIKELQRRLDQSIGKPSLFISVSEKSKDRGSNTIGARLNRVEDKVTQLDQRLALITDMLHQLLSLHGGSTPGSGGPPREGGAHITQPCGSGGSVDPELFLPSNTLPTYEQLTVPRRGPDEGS
KCNQ2 pot confirm: confirmation of rat KCNQ2 potassium channel potentiators | potentiation, less the hit threshold, % at 10 µM | hit rate 68% among 1,200 | CHO-KCNQ2 cells, FluxOR thallium flux fluorescence | shares compounds with KCNQ2 pot | AID 2287;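 active means fluorescence ratio rising 3 SD or more over the vehicle control mean in both replicates, plus primary screen hit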;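 further: peak minus minimum thallium fluorescence divided by baseline after K/Tl stimulus; 0% = vehicle mean plus 3 SD and 100% = vehicle minus unstimulated blank difference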
Kir21 spec: tests whether KCNQ2 potentiators also affect mouse Kir2.1; shares compounds with KCNQ2 pot; AID 2345; activity over 3SD threshold, % at 10 µM; HEK293 Kir2.1, FluxOR thallium flux fluorescence; hit rate 2% among 1,200;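 active means fluorescence ratio rise of at least 3 SD above the vehicle-control mean, seen in both replicates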;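 further: 0% = vehicle mean plus 3 SD and 100% = vehicle minus no-stimulus blank window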
KCNQ2 W236L pot: potentiates the retigabine-insensitive rat KCNQ2 W236L mutant channel | shares compounds with KCNQ2 pot | CHO KCNQ2-W236L, automated patch clamp current | current increase over 3SD of negative controls (%), stronger effect = higher value, % at 25 µM | hit rate 10% among 940 | AID 2558;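 active means current increase at least 3 SD of the untreated controls above them in both duplicate recordings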
Starred values were filed as active, the others as inactive; i = inactive; nt = no result shown.

SMILES	KCNQ2 pot	KCNQ2 inh	Kir21 confirm	HEK293 Tl flux	CHO-K1 ctr	KCNQ1 sel pot	KCNQ2 pot confirm	Kir21 spec	others
COc1ccc2[nH]cc(CCNC(=O)COc3cc(C)cc4oc(=O)cc(C)c34)c2c1	nt	i	nt	nt	nt	nt	nt	nt
O=C(NC1CCN(Cc2ccc(Cl)c(Cl)c2)CC1)c1ccccc1	nt	i	nt	nt	nt	nt	nt	nt
CC(CCc1ccccc1)NC(=O)CC(C)c1ccccc1 (stereo not drawn)	nt	i	56%*	i	nt	nt	nt	nt
COc1ccc(C)cc1NC(=O)C(=O)NNC(=O)c1ccco1	15*	i	i	359%*	3.4*	-31	54*	-12	KCNQ2 W236L pot=i
CC(=O)Nc1ccc(S(=O)(=O)N(C)CC(=O)N/N=C/c2ccncc2)cc1	0.35	i	nt	nt	nt	nt	nt	nt
Nc1c(C(=O)c2ccc(Br)cc2)oc2ccccc12	1.5	i	nt	nt	nt	nt	nt	nt
COc1cc(N(C)C)c([N+](=O)[O-])cc1C(=O)N1CCOCC1	1.6	i	nt	nt	nt	nt	nt	nt
C=CCn1c(SCc2ccccc2)nc2scc(-c3ccc(C)o3)c2c1=O	0.16	i	nt	nt	nt	nt	nt	nt
CN1CCN(CC#CCn2c3ccccc3c3ccccc32)CC1	nt	i	32%*	i	nt	nt	nt	nt
NC(=O)COC(=O)c1oc2ccccc2c1CSc1ccc(Cl)cc1	nt	i	nt	nt	nt	nt	nt	nt
Cc1ccccc1CN(C)CC(=O)NC(C)CCc1ccccc1 (stereo not drawn)	-6.6	-6.6*	34%*	i	nt	nt	nt	nt
c1ccc2c(c1)ccc1nnnn12	nt	i	nt	nt	nt	nt	nt	nt
CC(NCc1ccc(OCc2ccc(Cl)cc2)cc1)C(O)c1ccccc1 (stereo not drawn)	nt	i	nt	nt	nt	nt	nt	nt
CCOc1cc(N2CCOCC2)c(OCC)cc1NC(=O)CC12CC3CC(CC(C3)C1)C2	23*	i	i	i	-18	-25	113*	-28	KCNQ2 W236L pot=0.7%*
Cc1ccc(-c2nnc(-c3ccccc3)c(-c3ccccc3)n2)cc1	nt	i	nt	nt	nt	nt	nt	nt
Cc1ccc(Cc2nc3ccccc3[nH]2)cc1	nt	i	nt	nt	nt	nt	nt	nt
CCCCCCC(CC(=O)NCc1cccnc1)CC(=O)NCc1cccnc1	0.26	i	nt	nt	nt	nt	nt	nt
Fc1ccc(N2CCN(Cc3c[nH]c4ccccc34)CC2)cc1	0.09	i	19%*	i	nt	nt	nt	nt
Nc1nonc1-n1nnc(C(=O)N/N=C/c2cc(Br)cs2)c1-c1ccccc1	nt	i	nt	nt	nt	nt	nt	nt
Cc1onc(-c2ccccc2)c1CNS(=O)(=O)c1ccc(F)cc1F	nt	i	nt	nt	nt	nt	nt	nt
Cc1cc[n+](-c2ccccc2)c2ccccc12	nt	i	nt	nt	nt	nt	nt	nt
CC(=O)N1CC(C)Sc2ccc(S(=O)(=O)NCc3ccccc3Cl)cc21 (stereo not drawn)	nt	i	75%*	i	nt	nt	nt	nt
S=c1nc[nH]c2c1cnn2-c1ccccc1	10*	i	i	162%*	32*	-9	2.7*	-37	KCNQ2 W236L pot=i
Cc1cc(/C=C2\SC(N)=NC2=O)c(C)n1-c1ccc(F)cc1	0.15	i	nt	nt	nt	nt	nt	nt
C=CCc1cc(OC)ccc1OCCOCCN1CCc2ccccc2C1	nt	i	18%*	i	nt	nt	nt	nt
SMILES	KCNQ2 pot	KCNQ2 inh	Kir21 confirm	HEK293 Tl flux	CHO-K1 ctr	KCNQ1 sel pot	KCNQ2 pot confirm	Kir21 spec	others
COc1ccc(N2CCN(C(=O)c3oc4ccccc4c3C)CC2)cc1	nt	i	nt	nt	nt	nt	nt	nt
O=C1CSC(c2ccc(Cl)cc2)N1C1CCCCC1 (stereo not drawn)	nt	i	64%*	i	nt	nt	nt	nt
O=C1CCCC(O)=C1Sc1ccccc1C(=O)O	nt	i	nt	nt	nt	nt	nt	nt
Cc1cccc(N(O)C(=O)Nc2cccc(Cl)c2)c1	4.7	i	nt	nt	nt	nt	nt	nt
Cc1cccc(NC(=O)N2CCc3ccccc3C2)c1C	0.29	i	nt	nt	nt	nt	nt	nt
O=C(CN1CCN(C(=O)N2CCOCC2)CC1)Nc1cc(Cl)ccc1Cl	nt	i	nt	nt	nt	nt	nt	nt
O=C(COC(=O)c1cccc(Cl)c1)NCCN1C(=O)CSC1=O	0.05	i	nt	nt	nt	nt	nt	nt
CC(C)CC(=O)NC(=S)Nc1nc(-c2cccc3ccccc23)cs1	8.4*	i	i	i	3.5*	9.8*	-11	-20
Cc1ccc2c(c1)N(Cc1ccc3c(c1)OCO3)C(=O)C(C)O2 (stereo not drawn)	nt	i	nt	nt	nt	nt	nt	nt
Cc1nc(N2CCN(S(=O)(=O)c3ccccc3C#N)CC2)c2c(-c3cccs3)csc2n1	nt	i	nt	nt	nt	nt	nt	nt
Cc1ccc(NC(=O)c2cc(-c3ccc(C)o3)nc3ccccc23)cc1	nt	i	nt	nt	nt	nt	nt	nt
COc1ccc(/C=C(/NC(=O)c2ccccc2)C(=O)N2CCOCC2)cc1OC	0.42	i	nt	nt	nt	nt	nt	nt
CCCc1cc(=O)oc2cc(C)cc(OC(C)C(=O)NCCCn3ccnc3)c12 (stereo not drawn)	nt	i	nt	nt	nt	nt	nt	nt
Cc1ccc(/C=C/C(=O)c2ccccc(=O)c2O)cc1C	6.1*	i	i	i	-6	-23	0.8*	-33	KCNQ2 W236L pot=i
O=S(=O)(c1ccc(Cl)cc1)N1CCCC1c1nc2ccccc2s1 (stereo not drawn)	nt	i	nt	nt	nt	nt	nt	nt
CCC(C)N(C(=O)COc1ccccc1C(=O)NCc1ccccc1)C1CCS(=O)(=O)C1 (stereo not drawn)	nt	i	nt	nt	nt	nt	nt	nt
Cc1ccc(CN2CCC(c3nc4ccc(Cl)cc4[nH]3)CC2)cc1	nt	i	26%*	i	nt	nt	nt	nt
O=C(Nc1ccc(F)cc1)c1ccc(CSc2ccc(Cl)cc2)o1	7.2*	i	i	i	2.2*	90*	-9	-44	KCNQ2 W236L pot=i
CCOc1nc(C)cc(C)c1S(=O)(=O)c1ccc(Cl)cc1	1.1	i	52%*	i	nt	nt	nt	nt
CCCCn1c(N)c(N(CCOC)C(=O)CSc2nnc(-c3ccncc3)n2CCC)c(=O)[nH]c1=O	nt	i	nt	nt	nt	nt	nt	nt
COC(C(=O)Nc1ccccc1C(=O)N1CCOCC1)c1ccccc1 (stereo not drawn)	nt	i	nt	nt	nt	nt	nt	nt
COc1cccc(NC(=O)CN(C)C(=O)CNC(=O)c2ccc3ccccc3c2)c1	0.24	i	nt	nt	nt	nt	nt	nt
COc1ccc(C[C@H]2CN3C(=NC[C@@H]3Cc3ccccc3)N2CCNC(=O)CCC2CCCCC2)cc1	nt	i	40%*	i	nt	nt	nt	nt

Source: PubChem
